Hit rate of the full screen: of about 350,000 compounds, about 5,500 (1.6%) were called active.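 Rule for the calls: active = significant combined selectivity score with lowered wild-type GFP, culture density cut under 30%, mutant RFP and density less affected; inactive = any of these conditions unmet.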 The list comes from a sample in which actives are over-represented; it also holds similar structures and randomly drawn compounds.

The experiment in a line: reduced GFP signal of wild-type E. coli, primary screen, bacterial rRNA inhibitor project, GFP/RFP fluorescence, OD600, single point (AID 720706). The following applies: E. coli WT GFP vs humanized-ribosome RFP mutants, 24 h; GFP signal change (wild-type ribosome): stronger effect = lower value, DMSO median 0, no signal -100; OD600 change: measured here: OD600 growth, DMSO median 0, no signal -100; RFP signal change: measured here: RFP humanized mutant strains, DMSO median 0, no signal -100, concentration not given here.
On to `CCCNC(=O)N(C)C[C@@H]1Oc2ncc(C#CCc3ccccc3)cc2C(=O)N([C@@H](C)CO)C[C@H]1C`, for which the GFP signal change (wild-type ribosome) was 2.5% (inactive), the OD600 change came out at -2.83% and the RFP signal change is -0.346%.
For `C=CCOC(=O)C1=C(C)NC(C)=C(C(=O)OCC=C)C1c1cccs1` the same measures were -17.1% (active), -4.32% and 3.89%.
As to `Cc1c(C(=O)NCC(c2ccco2)N2CCCC2)oc2ccc(Cl)cc12` (centres undefined), the GFP signal change (wild-type ribosome) was -0.887% (inactive), the OD600 change came out at -24.2% and the RFP signal change was 6.54%.
For `CCN(CC(=O)NCc1ccc(F)cc1)S(=O)(=O)c1ccc(Cl)s1` the same measures were -6.72% (inactive), -25.1% and -2.95%.
For `COC(=O)C[C@H]1C[C@H]2c3cc(NC(=O)NC4CCCCC4)ccc3O[C@H]2[C@H](CO)O1` the same measures were 3.18% (inactive), 0.77% and 1.45%.
Consider `CNC[C@@H]1Oc2ccc(NS(=O)(=O)c3c(C)noc3C)cc2CC(=O)N([C@@H](C)CO)C[C@@H]1C`, for which the GFP signal change (wild-type ribosome) is 1.9% (inactive), the OD600 change was 3.17% and the RFP signal change was 1.62%.
Consider `O=S1(=O)CCOC[C@H](Cc2ccccc2)N1Cc1ccccc1Br`, for which the GFP signal change (wild-type ribosome) was -13.5% (inactive), the OD600 change amounted to -12.2% and the RFP signal change worked out at -2.23%.
For `COCCNc1nc(-c2ccccc2)nc2c1oc1ccccc12` the same measures were -38% (inactive), -50.5% and -2.59%.
For `O=C(NNC(=S)NC1CC2CCC1C2)c1ccc(Cl)cc1` (centres undefined) the same measures were -24.6% (active), -6.95% and -4.4%.
With `CC(=O)NC(c1ccccc1)c1nc(-c2ccccc2C)cs1` (centres undefined), the GFP signal change (wild-type ribosome) is 6.39% (inactive), the OD600 change amounted to 1.11% and the RFP signal change turned out to be 0.505%.
For `CC(C)NC(=O)N1CCCCN2[C@@H](CO)[C@@H](c3ccc(C#C[C@@H](C)O)cc3)[C@@H]2C1` the same measures were 5.76% (inactive), 13.1% and -1.96%.
For `CN1C(=O)c2cc(NC(=O)c3ccccc3)ccc2OC[C@H]2O[C@@H](CC(=O)O)CC[C@@H]21` the same measures were 2.79% (inactive), 3.92% and -0.251%.
For `Cc1cccc(NS(=O)(=O)c2ccc(C)c(C(=O)NCC(c3ccccc3)N(C)C)c2)c1` (centres undefined) the same measures were 4.21% (inactive), 4.97% and 2.06%.
Turning to `Cc1nn(-c2ccc(F)cc2)c(Cl)c1/C=C(/CCC(=O)O)c1nc2ccccc2s1`, the GFP signal change (wild-type ribosome) is -52.2% (inactive), the OD600 change is -75.8% and the RFP signal change is -17.8%.
In the case of `CNC[C@@H]1Oc2ccc(NC(C)=O)cc2CC(=O)N(C)C[C@@H]1C`, the GFP signal change (wild-type ribosome) was -0.631% (inactive), the OD600 change is 1.55% and the RFP signal change worked out at 0.729%.
For `CC1CCCCC1NC(=O)COC(=O)Cc1ccc(Br)cc1` (centres undefined) the same measures were -12.8% (inactive), -7.61% and 2.98%.
On to `Cc1c(CCC(=O)O)c(=O)oc2cc3occ(-c4ccccc4)c3cc12`, for which the GFP signal change (wild-type ribosome) was -41.8% (active), the OD600 change is -27.4% and the RFP signal change is -8.24%.
For `O=C(C1CCCC1)N1CC(=O)N2[C@@H](CO)[C@H](c3ccc(C#CC4CCCC4)cc3)[C@@H]2C1` the same measures were -40.8% (inactive), -65.7% and 1.78%.
For `CCC(=O)N1CCC2(CC1)CN(Cc1ccc(Cl)cc1)[C@@H](CO)c1[nH]c3cc(OC)ccc3c12` the same measures were 0.255% (inactive), -3.27% and 4.57%.
For `C[C@@H](NC(=O)C[C@@H]1CC[C@H]2[C@@H](COC[C@@H](O)CN2C(=O)Nc2cccc(F)c2)O1)c1ccccc1` the same measures were -11.5% (inactive), -6.23% and 5.17%.
Regarding `O=C(C[C@@H]1CC[C@@H](NC(=O)C2CCOCC2)[C@H](CO)O1)NCC1CC1`, the GFP signal change (wild-type ribosome) is 0.615% (inactive), the OD600 change amounted to 0.519% and the RFP signal change came out at -2.58%.
For `CN1C(=O)c2cc(NC(=O)NC3CCCC3)ccc2OC[C@@H]2O[C@@H](CC(=O)O)CC[C@H]21` the same measures were 3.92% (inactive), 5.14% and -1.81%.
For `Cc1[nH]c2ccc(C(=O)N3CCN(C)CC3)cc2c1C` the same measures were 6.6% (inactive), 11% and 3.29%.
For `COc1cccc(C(NC(C)=O)c2nc(-c3ccccc3OC)cs2)c1` (centres undefined) the same measures were -17.2% (active), -5.72% and 3.69%.
On to `Cc1ccc(S(=O)(=O)N(C)C[C@@H]2OCCCC[C@@H](C)Oc3ccc(NC(=O)C4CCCCC4)cc3C(=O)N([C@H](C)CO)C[C@H]2C)cc1`, for which the GFP signal change (wild-type ribosome) is -2.75% (inactive), the OD600 change was -2.24% and the RFP signal change came to 1.84%.
For `C[C@@H]1CCCCO[C@@H](CN(C)C(=O)Nc2cccc3ccccc23)[C@H](C)CN([C@H](C)CO)C(=O)c2cc(NS(C)(=O)=O)ccc2O1` the same measures were 2.97% (inactive), -14.8% and -1.87%.
For `Cn1cccc1C(=O)NNC(=O)COc1ccc(Br)cc1` the same measures were -1.7% (inactive), 4.13% and 0.868%.
For `COCCNC(=O)/C(C#N)=C/c1cccc(OCc2ccccc2)c1` the same measures were -27.3% (active), -3.28% and -7.68%.
On to `Cc1ccc(S(=O)(=O)N2CC(O)C[C@H]2C(=O)OCC(=O)Nc2ccc(N3CCOCC3)cc2)cc1C` (some centres undefined), for which the GFP signal change (wild-type ribosome) was 4.3% (inactive), the OD600 change is 7.03% and the RFP signal change was 2.94%.
For `O=C(C[C@@H]1C[C@@H]2c3cc(NC(=O)c4ccc5c(c4)OCO5)ccc3O[C@@H]2[C@H](CO)O1)NCC1CC1` the same measures were -0.47% (inactive), -2.45% and 1.83%.
For `Cc1noc(C)c1S(=O)(=O)Nc1ccc2c(c1)C(=O)N([C@H](C)CO)C[C@H](C)[C@H](CN(C)S(=O)(=O)c1cn(C)cn1)OCCCC[C@@H](C)O2` the same measures were -2.25% (inactive), -4.58% and -3.75%.
For `Cc1nnc(N/N=C/c2ccccn2)[nH]c1=O` the same measures were -26% (active), 6.61% and 2.3%.
Regarding `COc1cccc(CCNC(=O)c2cccc(NC(=O)C3=C(C)OCCS3)c2)c1`, the GFP signal change (wild-type ribosome) was -25.3% (inactive), the OD600 change is -16.5% and the RFP signal change is -2.22%.
